Experimental data reported in PubChem BioAssay AID538 (PCMD, 2006).
Screen size: about 62,000 compounds; about 100 (0.16%) were called active.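 Rule for the calls: active = inhibition above 20% in each of the two 10-compound mixture wells holding the compound; inactive = the rest.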 What follows is part of a selection rich in actives, with near analogues and random picks from the rest.

molecular target: Complement C1s subcomponent (Homo sapiens) (UniProt P09871); assay: complement C1s protease inhibitors, primary screen, biochemical, 10-compound mixtures (AID 538); details: purified C1s, fluorogenic AMC substrate, pooled mixtures; screened at 5 µM (by protocol);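 note: 0% = enzyme wells lacking compound mixture and 100% = no-enzyme blank wells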
Sequence (P09871 16-437 limits assumed): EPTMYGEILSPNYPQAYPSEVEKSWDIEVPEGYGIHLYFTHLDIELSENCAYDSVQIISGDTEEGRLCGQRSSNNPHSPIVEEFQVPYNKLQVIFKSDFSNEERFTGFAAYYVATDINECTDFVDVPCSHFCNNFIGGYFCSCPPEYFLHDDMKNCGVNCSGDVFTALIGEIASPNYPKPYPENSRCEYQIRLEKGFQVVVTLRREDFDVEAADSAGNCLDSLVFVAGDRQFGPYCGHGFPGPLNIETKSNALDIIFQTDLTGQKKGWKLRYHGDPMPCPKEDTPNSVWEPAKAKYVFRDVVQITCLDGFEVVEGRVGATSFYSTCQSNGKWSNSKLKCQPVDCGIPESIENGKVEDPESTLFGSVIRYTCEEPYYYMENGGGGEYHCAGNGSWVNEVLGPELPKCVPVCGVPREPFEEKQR
Sequence (P09871 438-688 limits assumed): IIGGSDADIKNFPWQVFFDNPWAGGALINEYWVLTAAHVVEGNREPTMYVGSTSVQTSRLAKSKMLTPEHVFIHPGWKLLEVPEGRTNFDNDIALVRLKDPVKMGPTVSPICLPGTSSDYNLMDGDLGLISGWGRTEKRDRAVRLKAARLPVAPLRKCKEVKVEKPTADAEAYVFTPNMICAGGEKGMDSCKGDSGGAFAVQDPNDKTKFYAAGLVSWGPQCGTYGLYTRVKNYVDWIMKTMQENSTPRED

Mean inhibition % of two 10-compound mixtures (active compounds read high), active:
Cn1c(=O)c2[nH]c(NCC3CCCO3)nc2n(-c2ccccc2)c1=O (configuration not stated) 64.6%
Cc1nc(C)c(C(=O)Nc2cccc(C)c2C)o1 22%

Mean inhibition % of two 10-compound mixtures (active compounds read high), inactive:
CCN(Cc1ccncc1)C(=O)c1cccc(S(=O)(=O)N2CCOCC2)c1 2.16%
COc1ccc(NC(=O)CCNC(=O)Cn2ccc3ccccc3c2=O)c(OC)c1 13.2%
Cc1ccccc1-c1ccc(Nc2ccc(C(=O)N3CCOCC3)cc2)nn1 16%
O=C(NCc1ccco1)c1sc2cccc(F)c2c1Cl 3.97%
Cc1nc2ccccc2c2oc(C(=O)NCC3CCCO3)cc12 (configuration not stated) -97.9%
COc1cccc(C(=O)Nc2c3c(nn2-c2cccc(C)c2C)CS(=O)(=O)C3)c1OC -0.81%
CCCN(CCC)C(=O)C1c2ccccc2Oc2ccccc21 -0.445%
CC(CN1CCCCC1)OC(=O)c1ccccc1Cl (configuration not stated) 2.23%
CCOC(=O)c1cccc(NC(=O)CCc2c(C)nc3ncnn3c2C)c1 2.35%
CSc1cccc(NC(=O)C2CCCN2S(=O)(=O)c2ccc3c(c2)CCC(=O)N3)c1 (configuration not stated) -3.33%
O=S(=O)(NCc1ccccn1)c1ccc(Br)s1 -20.3%
CCOc1ccc2nc(SC(CC)C(=O)Nc3cc(C)on3)sc2c1 (configuration not stated) 2.46%
CCOc1ccc(-c2nnn(CC(=O)N3CCN(c4ccc(F)cc4)CC3)n2)cc1OCC -19.4%
O=C1CC(c2ccccc2)CC(O)=C1C=NCCN1CCOCC1 (configuration not stated) 17.3%
COc1c(Br)cc2c(C)c(C(=O)N3CCOCC3)oc2c1Br 2.58%
CCOC(=O)n1c(SCC(=O)N(CC)CC)nc2ccccc21 12.2%
CCN(CC)C(=O)CSc1nnc(-c2cnccn2)n1-c1ccc(C)cc1 14.1%
Cc1c(C(=O)NCC2CCCO2)sc2nc(-c3ccccc3)cn12 (configuration not stated) 0.595%
CC1CCN(C(=O)Cn2cc(C(=O)c3ccco3)c3ccccc32)CC1 -1.29%
CCOC(=O)C1C(=O)OC2(CCCC2)C1C(=O)OCC (configuration not stated) 0.585%
COc1cc(C(O)c2nc3ccccc3n2C)cc(OC)c1OC (configuration not stated) -4.52%
COCc1nc2ccccc2n1Cc1ccccc1Br -10.1%
CCCC1C(c2ccccc2)C(C#N)(C#N)C2(C#N)CC1(N)NC2=O (configuration not stated) 13.4%
CC(=O)N(Cc1cccs1)C1CCOC(C)(C)C1 (configuration not stated) 4.59%
CC(=O)c1c(C)[nH]c(C(=O)NCCCN2CCCC2)c1C 13.1%
COc1ccc(-c2cc3ccc(OCc4nn[nH]n4)cc3oc2=O)cc1 -281%
CCCCn1c(SCC(=O)NCC2CCCO2)nc2ccc(N3CCOCC3)cc2c1=O (configuration not stated) -11%
Cc1cc(N2C(=O)C(=O)/C(=C(/O)c3ccc(Cl)cc3)C2c2cccc(Br)c2)no1 (configuration not stated) 11.8%
CC(C)c1cc(C(=O)O)on1 -17.9%
CN1CCN(C(=O)c2ccc(NS(=O)(=O)c3ccccc3)cc2)CC1 9.96%
Cc1ccc(S(=O)(=O)n2nc(OC(=O)C(C)(C)C)cc2N)cc1 -80.6%
O=S(=O)(CCc1nc2ccccc2o1)c1ccc(Cl)cc1 1.62%
O=C1CC(c2cccc(Br)c2)C2=C(CCCC2=O)N1 (configuration not stated) 17.2%
COc1ccc(CCNC(=O)CN2CCC(n3nnc4cc(F)ccc43)CC2)cc1OC 2.77%
Cc1c(NC(=O)Nc2ccccc2Cl)sc(=S)n1C -6.43%
COc1cc2c(cc1OC)C(c1ccncc1)CC(=O)N2 (configuration not stated) -11.7%
Cc1ncn(C23CC4CC(CC(O)(C4)C2)C3)n1 0.845%
Cc1ccc(CNC(=O)C2CC(=O)N(C3CCCCCCC3)C2)cc1 (configuration not stated) -34.1%
CC(=O)Nc1ccc(S(=O)(=O)N2CCSCC2)cc1 10.8%
COC(=O)c1ccc(S(=O)(=O)c2ccc(C(=O)OC)s2)s1 -14%
Cc1ccnc(N2C(=O)c3ccccc3C2Nc2ccc3c(c2)OCCO3)c1 (configuration not stated) -33.6%
O=C(c1ccc2c(c1)OCO2)N1CCNc2ccccc2C1 12.4%
COCCNC(=O)C(c1ccc(C)o1)N(Cc1ccccc1)C(=O)Cn1nnc2ccccc21 (configuration not stated) -0.43%
CC1CCc2c(sc(NC(=O)c3ccc(Cn4cc(Br)cn4)o3)c2C(N)=O)C1 (configuration not stated) -5.95%
Cc1cccc(N2CCN(S(=O)(=O)c3ccc4c(c3)c(=O)n(C)c(=O)n4C)CC2C)c1 (configuration not stated) 12.1%
COc1ccc(C)cc1-n1nnnc1SCC(=O)c1cc(C)n(Cc2ccco2)c1C 11.7%
O=C(c1cccc(S(=O)(=O)N2CCOCC2)c1)N1CCOCC1 13.9%
CCn1ncc(C2=NOC(C(=O)Nc3ccccc3C(=O)OC)C2)c1C (configuration not stated) 1.96%
CCOc1ccc(S(=O)(=O)N(CC(=O)O)c2ccccc2)cc1 -11.4%
CCCn1c(SCC(=O)c2ccc3c(c2)OCCO3)nnc1C(C)C -7.42%
COc1ccc(-n2c(SCC(=O)NCc3cccs3)nnc2-c2ccoc2C)cc1 1.91%
O=C(COc1ccc(F)cc1)N(CC1=CCS(=O)(=O)C1)c1ccccc1 4.83%
C=CCn1c(SCC(=O)NC23CC4CC(CC(C4)C2)C3)nc(O)cc1=O -25.2%
C=CCn1c(SCc2csc(C)n2)nc2scc(-c3ccc(C)o3)c2c1=O -5.96%
CCN=C1SC(CC(=O)Nc2ccc(C)cc2)C(=O)N1CC (configuration not stated) -15%
COc1ccccc1NC1=NC2(CCCC2)N=C(N)N1 -18.3%
Cc1ccc(OCC(=O)Nc2ccc(-c3nc4ncccc4o3)cc2)cc1 -66.2%
COc1ccc(-c2nnc(SCC(=O)NC3CCCCC3)o2)cc1OC -3.36%
COC(=O)C(C)Sc1ccc2nnc(-c3cccc(F)c3)n2n1 (configuration not stated) -5.87%
Oc1ccc(Cl)cc1/C=N/c1nc2ccccc2[nH]1 5.15%
